Source: PubChem BioAssay (EPA / NIEHS)
Records with an inconclusive call do not appear. Where a structure was tested more than once in an assay, its records may differ in their call. The source made the active and inactive calls. Rule for the calls: active = hit-call score of the fitted dose curve at least 0.9, where 1 is the maximum; inconclusive = response in the unintended direction; inactive = score below 0.9.

What follows are compounds tested against CDK2 (gene 1017) (UniProt P24941) (assay: NVS_ENZ_hCDK2: NovaScreen (NVS) Enzymatic Assay for human Cyclin-Cependent Kinase 2 (CDK2) (AID 2283144)).
How it was run: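 Cell-free recombinant human CDK2 with fluorescent substrate, product separated by electrophoretic mobility shift; 1 hr read. Primary screen at 25 uM in duplicate, actives retested in concentration-response up to 50 uM; loss of signal versus DMSO.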

Question: For `CCNc1nc(Cl)nc(NC(C)(C)C#N)n1`, which outcome is on record?
Answer: The outcome was “inactive”.

Question: `CCOP(=O)(NC(C)C)Oc1ccc(SC)c(C)c1` (stereo not given) was tested. Which outcome did it give?
Answer: Its outcome is “inactive”.

Question: With `CCCCN(CC)c1c([N+](=O)[O-])cc(C(F)(F)F)cc1[N+](=O)[O-]` as the compound, how does the outcome read?
Answer: Its outcome is “inactive”.

The compounds below were run against human Caspase 8 (CASP8), CASP8 (gene 841) (UniProt Q14790) (assay: NVS_ENZ_hCASP8: NovaScreen (NVS) Enzymatic Assay for human Caspase 8 (CASP8) (AID 2283146)).
human Caspase 8 (CASP8), CASP8 (gene 841), sequence (Q14790 whole entry, looked up): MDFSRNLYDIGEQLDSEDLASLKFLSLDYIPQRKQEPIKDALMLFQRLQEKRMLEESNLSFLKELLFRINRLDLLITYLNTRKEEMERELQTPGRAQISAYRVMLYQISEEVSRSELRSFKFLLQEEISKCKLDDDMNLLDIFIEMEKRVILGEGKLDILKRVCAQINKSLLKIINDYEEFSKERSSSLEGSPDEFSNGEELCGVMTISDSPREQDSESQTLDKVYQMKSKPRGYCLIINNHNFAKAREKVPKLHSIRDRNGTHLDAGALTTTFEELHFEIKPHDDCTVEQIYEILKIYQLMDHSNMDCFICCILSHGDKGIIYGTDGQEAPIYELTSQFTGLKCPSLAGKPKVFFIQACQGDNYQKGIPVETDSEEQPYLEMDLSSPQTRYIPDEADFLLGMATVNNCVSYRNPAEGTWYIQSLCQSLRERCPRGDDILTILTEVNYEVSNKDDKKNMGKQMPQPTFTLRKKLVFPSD
How it was run: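 E. coli-expressed enzyme was used in a cell-free fluorogenic substrate assay read 1 h after dosing. Loss of signal was scored relative to DMSO, and the primary screen was run in duplicate at 25 uM.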

Question: With `COc1ccc(C(=CC(=O)N2CCOCC2)c2ccc(Cl)cc2)cc1OC` as the compound, how does the outcome read?
Answer: Its outcome is “inactive”.

Question: What does the source list for `CN(C)[C@@H]1C(=O)C(C(N)=O)=C(O)[C@@]2(O)C(=O)C3=C(O)c4c(O)cccc4[C@@](C)(O)[C@H]3[C@H](O)[C@@H]12`?
Answer: AC50: 15.8 µM (active); outcome: inactive

Question: Which outcome does the source give for `Cc1nn(-c2cc(NS(C)(=O)=O)c(Cl)cc2Cl)c(=O)n1C(F)F` here?
Answer: Its outcome is “inactive”.

Question: For `S=C1NCCN1`, which outcome is on record?
Answer: The outcome was “inactive”.

Question: How did the AC50 turn out when `CC(C)=CC1C(C(=O)OCN2C(=O)C3=C(CCCC3)C2=O)C1(C)C` (stereo not given) was run?
Answer: Its AC50 is 25 µM (active).

Question: With `O=C(O)c1cc(Oc2ccc(C(F)(F)F)cc2Cl)ccc1[N+](=O)[O-]` as the compound, how does the outcome read?
Answer: Its outcome is “inactive”.

Question: How did the outcome turn out when `Nc1nc(N)nc(NC2CC2)n1` was run?
Answer: The outcome was “inactive”.

What follows are compounds tested against human Casein Kinase 2- alpha 2 beta 2 (CK2a2b2), CSNK2A1 (gene 1457) (UniProt P68400) (assay: NVS_ENZ_hCK2a2b2: NovaScreen (NVS) Enzymatic Assay for human Casein Kinase 2- alpha 2 beta 2 (CK2a2b2) (AID 2283147)).
human Casein Kinase 2- alpha 2 beta 2 (CK2a2b2), CSNK2A1 (gene 1457), sequence (P68400 whole entry, looked up): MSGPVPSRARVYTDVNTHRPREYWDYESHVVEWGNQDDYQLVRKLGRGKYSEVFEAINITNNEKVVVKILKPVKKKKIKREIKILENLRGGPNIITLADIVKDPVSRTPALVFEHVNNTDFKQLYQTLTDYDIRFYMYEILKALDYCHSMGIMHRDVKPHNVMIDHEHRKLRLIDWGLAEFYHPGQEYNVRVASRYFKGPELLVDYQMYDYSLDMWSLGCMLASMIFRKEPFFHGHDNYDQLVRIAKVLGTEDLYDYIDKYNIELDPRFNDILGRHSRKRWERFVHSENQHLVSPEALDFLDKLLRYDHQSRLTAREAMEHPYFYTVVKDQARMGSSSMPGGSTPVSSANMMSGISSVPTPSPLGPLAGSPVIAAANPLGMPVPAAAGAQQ
How it was run: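 Cell-free recombinant CK2 α2β2 holoenzyme with a fluorescent peptide substrate; product separated by electrophoretic mobility shift and read 1 h after dosing. Single-point screen at 25 uM in duplicate; actives were followed with concentration-response up to 50 uM versus DMSO.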

Question: Which outcome does the source give for `CCOP(=S)(Oc1cnc(C(C)(C)C)nc1)OC(C)C` (stereo not given) here?
Answer: Its outcome is “inactive”.

Question: How did the AC50 turn out when `CN(C)[C@@H]1C(=O)C(C(N)=O)=C(O)[C@@]2(O)C(=O)C3=C(O)c4c(O)cccc4[C@@](C)(O)[C@H]3[C@H](O)[C@@H]12` was run?
Answer: Its AC50 is 23.1 µM (active).

Question: For `CC(Oc1cccc(Cl)c1)C(=O)O` (stereo not given), which AC50 is on record?
Answer: The AC50 was 15 µM (active).

Question: How did the AC50 turn out when `CCC(=O)Nc1ccc(Cl)c(Cl)c1` was run?
Answer: Its AC50 is 1.66 µM (active).

Question: `O=C(O)c1cc(Oc2ccc(C(F)(F)F)cc2Cl)ccc1[N+](=O)[O-]` was tested. Which outcome did it give?
Answer: The outcome was “inactive”.

The compounds below were run against human Dual Specificity Protein Phosphatase 3 (DUSP3), DUSP3 (gene 1845) (UniProt P51452) (assay: NVS_ENZ_hDUSP3: NovaScreen (NVS) Enzymatic Assay for human Dual Specificity Protein Phosphatase 3 (DUSP3) (AID 2283152);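 note: phosphatase activity of recombinant human DUSP3 on a fluorogenic substrate without cells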).
human Dual Specificity Protein Phosphatase 3 (DUSP3), DUSP3 (gene 1845), sequence (P51452 whole entry, looked up): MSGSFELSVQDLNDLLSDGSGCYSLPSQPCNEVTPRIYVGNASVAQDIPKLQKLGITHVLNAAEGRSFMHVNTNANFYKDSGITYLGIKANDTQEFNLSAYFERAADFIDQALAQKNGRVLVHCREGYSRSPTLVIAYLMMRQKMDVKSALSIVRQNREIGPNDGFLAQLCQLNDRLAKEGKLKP
How it was run: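 Cell-free assay with recombinant human DUSP3 and fluorogenic substrate, read by fluorescence intensity. Primary screen ran duplicate at 25 uM; actives followed up in concentration series; loss of signal versus DMSO scored.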

Question: With `C=C(C)[C@H]1Cc2c(ccc3c2O[C@@H]2COc4cc(OC)c(OC)cc4[C@@H]2C3=O)O1` as the compound, how does the outcome read?
Answer: Its outcome is “inactive”.

Question: With `C#CCC1=C(C)C(OC(=O)C2C(C=C(C)C)C2(C)C)CC1=O` (stereo not given) as the compound, how does the outcome read?
Answer: Its outcome is “inactive”.

Question: For `CN(C)[C@@H]1C(=O)C(C(N)=O)=C(O)[C@@]2(O)C(=O)C3=C(O)c4c(O)cccc4[C@@](C)(O)[C@H]3[C@H](O)[C@@H]12`, which AC50 is on record?
Answer: The AC50 was 2.62 µM (active).

Question: For `CCCCOC(=O)[C@@H](C)Oc1ccc(Oc2ccc(C#N)cc2F)cc1`, which outcome is on record?
Answer: The outcome was “inactive”.

Question: How did the outcome turn out when `S=C1NCCN1` was run?
Answer: The outcome was “inactive”.

Question: `CCCOCC(=Nc1ccc(Cl)cc1C(F)(F)F)n1ccnc1` was tested. Which outcome did it give?
Answer: Its outcome is “inactive”.

Question: Which outcome does the source give for `CC[C@H](C)[C@H]1O[C@]2(C=C[C@@H]1C)C[C@@H]1C[C@@H](C/C=C(\C)[C@@H](O[C@H]3C[C@H](OC)[C@@H](O[C@H]4C[C@H](OC)[C@@H](NC)[C@H](C)O4)[C@H](C)O3)[C@@H](C)/C=C/C=C3\CO[C@@H]4[C@H](O)C(C)=C[C@@H](C(=O)O1)[C@]34O)O2` here?
Answer: Its outcome is “inactive”.

The compounds below were run against human Elastase, ELANE (gene 1991) (UniProt P08246) (assay: NVS_ENZ_hElastase: NovaScreen (NVS) Enzymatic Assay for human Elastase (AID 2283153)).
human Elastase, ELANE (gene 1991), sequence (P08246 whole entry, looked up): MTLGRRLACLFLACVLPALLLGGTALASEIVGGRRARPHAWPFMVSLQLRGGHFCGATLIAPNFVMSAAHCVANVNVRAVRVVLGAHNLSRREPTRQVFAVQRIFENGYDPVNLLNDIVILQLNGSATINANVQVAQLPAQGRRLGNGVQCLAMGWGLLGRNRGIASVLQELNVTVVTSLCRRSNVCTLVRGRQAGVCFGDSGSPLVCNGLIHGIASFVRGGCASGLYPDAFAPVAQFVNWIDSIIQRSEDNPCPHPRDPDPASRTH
How it was run: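 Cell-free elastase from human neutrophils, 1.5 h after dosing, activity read by absorbance. Primary screen in duplicate at 25 uM; hits (e.g., 30% inhibition) rerun in singleton concentration-response up to 50 uM, fitted versus DMSO.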

Question: How did the AC50 turn out when `CCCSP(=O)(OCC)Oc1ccc(Br)cc1Cl` (stereo not given) was run?
Answer: The AC50 was 25 µM (active).

Question: For `CC(C)[C@H](C(=O)O[C@H](C#N)c1cccc(Oc2ccccc2)c1)c1ccc(Cl)cc1`, which outcome is on record?
Answer: Its outcome is “inactive”.

Question: `S=C1NCCN1` was tested. Which outcome did it give?
Answer: Its outcome is “inactive”.

Question: For `CCOP(=O)(OCC)Oc1cc(C)nc(C(C)C)n1`, which outcome is on record?
Answer: Its outcome is “inactive”.

Question: How did the outcome turn out when `CCOP(=S)(OCC)Oc1cc(C)nc(C(C)C)n1` was run?
Answer: Its outcome is “inactive”.

These compounds were tested against human Ephrin type-B Receptor 1 (EphB1), EPHB1 (gene 2047) (UniProt P54762) (assay: NVS_ENZ_hEphB1: NovaScreen (NVS) Enzymatic Assay for human Ephrin type-B Receptor 1 (EphB1) (AID 2283154)).
human Ephrin type-B Receptor 1 (EphB1), EPHB1 (gene 2047), sequence (P54762 whole entry, looked up): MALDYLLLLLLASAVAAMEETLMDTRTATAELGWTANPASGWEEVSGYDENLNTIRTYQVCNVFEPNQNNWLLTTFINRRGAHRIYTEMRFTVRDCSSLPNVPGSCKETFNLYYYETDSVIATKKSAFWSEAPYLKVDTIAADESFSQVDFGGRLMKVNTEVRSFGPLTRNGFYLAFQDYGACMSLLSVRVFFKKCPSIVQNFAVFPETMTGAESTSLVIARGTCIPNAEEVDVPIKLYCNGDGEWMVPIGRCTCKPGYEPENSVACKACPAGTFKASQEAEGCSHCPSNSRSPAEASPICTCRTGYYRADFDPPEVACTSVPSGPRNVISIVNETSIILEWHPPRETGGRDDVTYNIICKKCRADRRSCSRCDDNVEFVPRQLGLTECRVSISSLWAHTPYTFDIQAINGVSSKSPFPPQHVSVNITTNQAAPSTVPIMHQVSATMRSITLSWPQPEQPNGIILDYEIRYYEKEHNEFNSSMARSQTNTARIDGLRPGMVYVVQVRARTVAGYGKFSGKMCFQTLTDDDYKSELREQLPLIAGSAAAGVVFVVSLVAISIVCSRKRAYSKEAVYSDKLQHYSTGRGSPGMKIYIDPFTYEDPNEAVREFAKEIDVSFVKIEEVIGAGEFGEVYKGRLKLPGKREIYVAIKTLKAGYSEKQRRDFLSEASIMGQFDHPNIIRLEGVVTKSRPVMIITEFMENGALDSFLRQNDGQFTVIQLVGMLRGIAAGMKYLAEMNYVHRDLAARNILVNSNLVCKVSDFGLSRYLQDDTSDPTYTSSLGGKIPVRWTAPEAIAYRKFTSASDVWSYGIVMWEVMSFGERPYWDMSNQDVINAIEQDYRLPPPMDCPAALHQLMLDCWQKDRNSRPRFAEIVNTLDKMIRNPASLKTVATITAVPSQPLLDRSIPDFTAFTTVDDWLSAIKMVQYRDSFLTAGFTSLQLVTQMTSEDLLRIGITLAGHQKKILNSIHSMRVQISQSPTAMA
How it was run: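 Cell-free kinase assay with recombinant enzyme, fluorescent substrate and electrophoretic mobility-shift separation of substrate and product; read 1 h after dosing. Single-concentration duplicate screen at 25 uM; loss of signal versus DMSO baseline.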

Question: For `CCc1cccc(C)c1N(C(=O)CCl)C(C)COC` (stereo not given), which outcome is on record?
Answer: Its outcome is “inactive”.

Question: With `CCCCSP(=O)(SCCCC)SCCCC` as the compound, how does the outcome read?
Answer: Its outcome is “inactive”.

Question: For `CCCSP(=O)(OCC)Oc1ccc(Br)cc1Cl` (stereo not given), which outcome is on record?
Answer: The outcome was “inactive”.

Question: With `CCOP(=S)(OCC)OC(Cl)C(Cl)(Cl)Cl` (stereo not given) as the compound, how does the outcome read?
Answer: The outcome was “inactive”.

Question: Which outcome does the source give for `COP(=O)(OC)C(O)C(Cl)(Cl)Cl` (stereo not given) here?
Answer: The outcome was “inactive”.

Question: For `CNC(=O)Oc1cccc2c1OC(C)(C)O2`, which outcome is on record?
Answer: Its outcome is “inactive”.

Question: Which outcome does the source give for `CC(COc1ccc(Oc2ccccc2)cc1)Oc1ccccn1` (stereo not given) here?
Answer: The outcome was “inactive”.
